TDP1 inh: blocks human tyrosyl-DNA phosphodiesterase 1. Potency, µM (doses to about 130 µM), actives largely listed as inhibitors. 350,000 compounds, 0.28% hits. recombinant TDP1, AlphaScreen DNA substrate cleavage; note: nearly all actives have a fitted effect of over 40% in size
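Recombinant E. coli-expressed Tdp1 (1 nM) preincubated with compound 15 min at RT, then 5'-biotin/3'-phosphotyrosine-FITC DNA substrate (15 nM) added for 5 min. AlphaScreen beads (10 ug/ml) added, 10 min RT; tyrosine-FITC cleavage read as signal loss.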
TDP1 cell CPT: DT40-hTDP1 cell growth loss with CPT; Potency, µM (series often up to 46.2 µM), usual class: inhibitors; chicken DT40 Tdp1-/-;hTDP1 cells + 20 nM CPT, ATP luminescence, 48 h; AID 686979; 420,000 compounds, 12% hits; note: nearly all actives have a fitted effect of over 55% in size
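Chicken DT40 Tdp1-/- cells complemented with human TDP1, 400 cells/well, exposed to compounds plus 20 nM camptothecin for at least 48 h at 37 C; viability read as ATP content by CellTiter-Glo luminescence.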
Gal4-VP16 FLuc: counter-screen for ROR gamma inhibitors: Gal4-VP16 reporter | Drosophila S2 Gal4-VP16 UAS-luciferase, luminescence, 20 h | Potency, µM (doses to about 53.6 µM), usual class: inhibitors | 310,000 compounds, 3.5% hits | AID 2546;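 note: Gal4-VP16 expression switched on by copper sulfate through the metallothionein promoter; nearly all actives have a fitted effect of over 50% in size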
TDP1 cell noCPT: qHTS for Inhibitors of human tyrosyl-DNA phosphodiesterase 1 (TDP1): qHTS in cells in absence of CPT | DT40 Tdp1-/- hTDP1 cells, no CPT, ATP luminescence, 48 h | Potency, µM (top dose mostly 46.2 µM), actives largely listed as inhibitors | AID 686978, 2013 | 420,000 compounds, 15% hits; note: nearly all actives have a fitted effect of over 55% in size
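Luminescent ATP content (CellTiter-Glo) served as the growth readout. Knockout chicken DT40 cells expressing human TDP1 were exposed to compounds without camptothecin for a minimum 48 hr at 37 °C.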
RORgamma inh: inhibitors of mouse ROR gamma transcriptional activity; Drosophila S2 Gal4-RORgamma UAS-luciferase reporter, 20 h; 310,000 compounds, 5.4% hits; P51450; Potency, µM (top dose mostly 53.6 µM), hits mostly inhibitors; note: nearly all actives have a fitted effect of over 60% in size
Target sequence (P51450 whole entry, looked up, the tested form may be a part): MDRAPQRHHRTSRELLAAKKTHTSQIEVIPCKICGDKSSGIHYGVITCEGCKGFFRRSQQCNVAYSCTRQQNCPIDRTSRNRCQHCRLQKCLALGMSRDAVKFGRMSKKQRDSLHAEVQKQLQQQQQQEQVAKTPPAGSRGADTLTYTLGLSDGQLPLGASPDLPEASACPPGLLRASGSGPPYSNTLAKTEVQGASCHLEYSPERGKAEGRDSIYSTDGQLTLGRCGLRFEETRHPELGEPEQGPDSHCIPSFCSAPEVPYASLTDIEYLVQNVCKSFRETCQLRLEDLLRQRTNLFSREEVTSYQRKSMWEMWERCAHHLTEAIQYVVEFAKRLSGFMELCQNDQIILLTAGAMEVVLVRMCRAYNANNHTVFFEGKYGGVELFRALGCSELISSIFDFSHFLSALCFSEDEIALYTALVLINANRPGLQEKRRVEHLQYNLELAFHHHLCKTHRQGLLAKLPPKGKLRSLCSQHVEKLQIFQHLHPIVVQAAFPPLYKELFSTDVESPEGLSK
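Compounds are pin-transferred onto Drosophila Schneider cells expressing a copper-inducible Gal4–ROR gamma transactivation domain fusion. After 1 hr, copper sulfate is added to 700 uM final; luciferase is read 20 hr later.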
Each line names hits and unclear results; the compound was inactive in the other large screens. This is a sample that favours compounds with a hit; in the whole collection about 19% have one here. Calls come from the whole dose curve; as a rule, active = well fitted curve in the direction sought with a large enough effect; inconclusive = small, poorly fitted or top-dose-only effect, or another doubt; inactive = no such curve, though single readings can be large; an effect the other way counts as inactive or inconclusive.

CCc1ccccc1NC(=S)N1CCN(c2cccc(OC)c2)CC1	Gal4-VP16 FLuc inconclusive, RORgamma inh 10µM (no result: TDP1 inh)
COC(=O)c1ccc(NC(=O)CN(CCc2ccccc2)S(=O)(=O)c2ccc(OC)cc2)cc1	TDP1 cell CPT inconclusive, TDP1 cell noCPT 21µM (no result: Gal4-VP16 FLuc, RORgamma inh)
COCCn1c(SCC(=O)NC2CCCCC2C)nnc1-c1ccncc1 (configuration not stated)	none
CCn1c(C(=O)NCc2cccc(Br)c2)cc2oc3ccccc3c21	TDP1 cell CPT inconclusive, TDP1 cell noCPT 15µM (no result: Gal4-VP16 FLuc, RORgamma inh)
COC(=O)[C@H](CCSC)NC(=O)Cn1cnc(C(=O)Nc2ccc(C)c(C)c2)n1	none (no result: Gal4-VP16 FLuc, RORgamma inh)
CCOC(=O)CNC(c1ccccc1)c1cc(Br)ccc1NC(=O)OCC (configuration not stated)	TDP1 cell CPT inconclusive, TDP1 cell noCPT inconclusive
CC1(C(=O)NCc2ccccc2)CSCC(=O)N1CC(F)(F)F (configuration not stated)	none (no result: TDP1 inh, Gal4-VP16 FLuc, RORgamma inh)
COc1cccc(N2CCN(CC(=O)NC(C)c3ccccc3)CC2)c1 (configuration not stated)	none
COc1cc(C(=O)Nc2ccc3c(c2)ncn3C)cc(OC)c1OC	TDP1 cell CPT 4.11µM, TDP1 cell noCPT 2.91µM (no result: TDP1 inh)
CCN1CCN(C(c2ccc(F)cc2)c2nnnn2Cc2cccs2)CC1 (configuration not stated)	none
COc1ccccc1/C=N/NC(=O)CCSc1ccccc1	none
COc1ccc(-c2nc3ccc(Cl)cn3c2Nc2ccc(C)cc2)cc1	TDP1 cell CPT inconclusive, TDP1 cell noCPT inconclusive (no result: Gal4-VP16 FLuc, RORgamma inh)
O=C(CNC(=O)c1ccccc1)OCC(=O)N1N=C(c2ccc(Cl)cc2)CC1c1ccco1 (configuration not stated)	none
CSc1ccccc1NC(=O)CN1CCN(Cc2ccccc2)CC1	none (no result: TDP1 cell CPT, TDP1 cell noCPT)
COc1ccc(-c2cn(-c3ccc(Cl)cc3)c3[n+]2CCCCC3)cc1	TDP1 cell CPT 2.31µM, Gal4-VP16 FLuc inconclusive, TDP1 cell noCPT 2.59µM
COc1cccc(C(=O)Oc2ccc(/C=N/Nc3ccc(C(=O)O)cc3)cc2OC)c1	TDP1 cell CPT inconclusive, Gal4-VP16 FLuc 2.2µM, TDP1 cell noCPT 29µM (no result: TDP1 inh)
Cc1cccc(N2CCN(c3ncnc4c3nc3n4CCCCC3)CC2C)c1 (configuration not stated)	TDP1 cell CPT 7.31µM, TDP1 cell noCPT 9.2µM (no result: Gal4-VP16 FLuc, RORgamma inh)
CCN(CC)c1ccc(NS(=O)(=O)c2ccc(-c3cnc(C4CC4)o3)cc2)c(C)c1	TDP1 cell CPT 12µM, TDP1 cell noCPT 16µM (no result: Gal4-VP16 FLuc, RORgamma inh)
O=C(CN1C(=O)NC2(CCCCCCC2)C1=O)Nc1ccc(Cl)cc1	TDP1 cell CPT 13µM, TDP1 cell noCPT 15µM (no result: Gal4-VP16 FLuc, RORgamma inh)
CC1=C(C(=O)OC(C)C)C(c2ccccc2)NC(=O)N1C (configuration not stated)	TDP1 cell noCPT inconclusive (no result: TDP1 inh)
O=C1CCCC(O)=C1N=Nc1ccc2c(c1)OCO2	none
CCOC(=O)C1CCCN(c2c(Nc3cc(C)cc(C)c3)c(=O)c2=O)C1 (configuration not stated)	none
CCCCc1ccc(NC(=O)c2cc3c(=O)n4ccccc4nc3n2C)cc1	TDP1 cell CPT inconclusive, TDP1 cell noCPT inconclusive (no result: Gal4-VP16 FLuc, RORgamma inh)
CCC(=O)c1ccc(OCC(O)Cn2c(C)nc3ccccc32)cc1 (configuration not stated)	TDP1 cell CPT 18.4µM, Gal4-VP16 FLuc 7.94µM, TDP1 cell noCPT 18.4µM, RORgamma inh inconclusive
O=C(CN1CCN(c2cccc(Cl)c2)CC1)N1CCCC1	none
O=C(N/N=C/c1cc(Cl)ccc1O)c1ccccc1Br	TDP1 cell CPT 6.51µM, Gal4-VP16 FLuc 1.26µM, TDP1 cell noCPT 6.51µM, RORgamma inh 0.708µM
O=C(CNc1ccccc1)N/N=C/c1c[nH]c2ccccc12	TDP1 cell CPT inconclusive, TDP1 cell noCPT inconclusive
O=C(Nc1ccc(F)cc1)c1cccc(N2C(=O)C3C4C=CC(C5CC45)C3C2=O)c1 (configuration not stated)	TDP1 cell CPT 16µM, TDP1 cell noCPT inconclusive, RORgamma inh inconclusive
Cc1ccc(NC(=O)c2ccccc2N2C(=O)C3C4C=CC(C5CC45)C3C2=O)cc1C (configuration not stated)	TDP1 cell CPT 21µM, TDP1 cell noCPT inconclusive
COc1ccc(N2CCN(C(=O)c3sc4ncn(CC(=O)N5CCCCC5C)c(=O)c4c3C)CC2)cc1 (configuration not stated)	TDP1 cell CPT inconclusive, Gal4-VP16 FLuc 22.4µM
O=C(O)c1cn2c3c(ccc(Cl)c3c1=O)OCC2	TDP1 cell noCPT inconclusive (no result: TDP1 inh)
O=C(CNC(=O)c1ccco1)N/N=C/c1cc(Br)ccc1O	TDP1 cell CPT 2.91µM, Gal4-VP16 FLuc 11.2µM, TDP1 cell noCPT 5.8µM, RORgamma inh 8.91µM
Cc1ccc(CN2CCN(CC(=O)N3CCc4ccccc4C3)C2=O)cc1	none (no result: TDP1 cell CPT, TDP1 cell noCPT)
Cc1ccc(S(=O)(=O)N(C)CC(=O)O/N=C(\N)c2ccccn2)cc1	RORgamma inh inconclusive
CC1(C(=O)NCCc2ccccc2)Cc2c(-c3ccccc3)ccnc2O1 (configuration not stated)	TDP1 cell CPT 21µM, TDP1 cell noCPT inconclusive (no result: TDP1 inh, Gal4-VP16 FLuc, RORgamma inh)
COc1ccc(NC(=S)N2CCN(c3ccccc3)CC2)c(OC)c1	TDP1 cell noCPT inconclusive (no result: TDP1 inh)
COc1cccc(-c2cc(C(F)(F)F)n3ncc(C(=O)NCC4CCCO4)c3n2)c1 (configuration not stated)	TDP1 cell CPT inconclusive, Gal4-VP16 FLuc inconclusive, TDP1 cell noCPT 23µM
CCCCn1c(SCC(N)=O)nc2ccc(N3CCOCC3)cc2c1=O	Gal4-VP16 FLuc 10µM, TDP1 cell noCPT inconclusive, RORgamma inh 1.6µM
CN([C@@H](C(=O)OC(C)(C)C)c1ccccc1)S(=O)(=O)c1cccc(S(=O)(=O)N(C)[C@@H](C(=O)OC(C)(C)C)c2ccccc2)c1	TDP1 cell CPT 13µM, TDP1 cell noCPT inconclusive (no result: TDP1 inh)
CC1CC(C)CN(CCCNC(=O)C2CCN(S(=O)(=O)N3CCCCC3)CC2)C1 (configuration not stated)	TDP1 cell noCPT inconclusive
O=[N+]([O-])c1cccnc1N1CCN(Cc2ccc3c(c2)OCO3)CC1	TDP1 cell CPT inconclusive (no result: TDP1 inh)
CC1(C)CC[C@]2(C(=O)O)C(O)C[C@@]3(C)C(=CCC4[C@@]5(C)CCC(O)C(C)(C)C5CC[C@@]43C)C2C1 (some centres not stated)	RORgamma inh 1.41µM
CCCNC(=O)N1CCN(C(c2ccccc2)c2ccccc2)CC1	none
